# In PubChem BioAssay (NCATS):
# Records with an inconclusive call do not appear. Entries that show only a call come without a potency. Active and inactive are the calls of the source. Unless noted, the call rests on the fitted dose curve; in most records, active means well fitted curve in the direction sought with a large enough effect; inconclusive means small, poorly fitted or top-dose-only effect, or another doubt; inactive means no such curve, though single readings can be large; an effect the other way counts as inactive or inconclusive.
# Key:
# [1] = molecular target: Luciferin 4-monooxygenase (Photinus pyralis) (UniProt P08659); assay: Biochemical firefly luciferase enzyme assay for NPC (AID 624030); further: nearly all actives have a fitted effect of over 70% in size; further: potency means the concentration at half of the fitted maximal effect
# Luciferin 4-monooxygenase (Photinus pyralis), sequence (P08659 whole entry, looked up): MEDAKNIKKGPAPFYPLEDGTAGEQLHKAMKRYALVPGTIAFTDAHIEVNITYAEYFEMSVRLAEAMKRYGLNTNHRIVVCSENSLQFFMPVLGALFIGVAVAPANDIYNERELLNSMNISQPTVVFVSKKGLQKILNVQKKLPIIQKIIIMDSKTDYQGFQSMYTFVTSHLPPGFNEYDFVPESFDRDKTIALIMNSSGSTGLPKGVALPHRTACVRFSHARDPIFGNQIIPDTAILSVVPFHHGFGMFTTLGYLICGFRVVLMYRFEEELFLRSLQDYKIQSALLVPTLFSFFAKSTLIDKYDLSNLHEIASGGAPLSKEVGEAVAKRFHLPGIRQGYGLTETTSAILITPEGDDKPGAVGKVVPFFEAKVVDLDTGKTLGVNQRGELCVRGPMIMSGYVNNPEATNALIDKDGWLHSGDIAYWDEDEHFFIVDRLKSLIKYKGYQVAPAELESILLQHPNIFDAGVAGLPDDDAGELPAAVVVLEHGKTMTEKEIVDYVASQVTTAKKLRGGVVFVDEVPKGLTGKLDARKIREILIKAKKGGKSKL
# Procedure, shortened: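 Purified P. pyralis luciferase at 10 nM in 50 mM Tris Acetate (final), luminescence read within 5 minutes of enzyme addition to compounds. Activity normalised to PTC124 versus DMSO; concentration-response curves classed by r2, magnitude and activity.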
# [2] = S16 Schwann cell PMP22 intronic element firefly luciferase assay (AID 624032); further: nearly all actives have a fitted effect of over 30% in size; further: potency means the concentration at half of the fitted maximal effect
# Procedure, shortened: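 Rat S16 Schwann cells stably carrying firefly luciferase driven by a PMP22 intronic element, in 10% FBS, treated 24 h at 37 C. ONE-Glo luminescence normalized to PTC124 control and DMSO (0%); curves classed by r2, magnitude and activity.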
# [3] = test system: C2A; assay: qHTS profiling for inhibitors of Plasmodium falciparum proliferation (AID 504749); further: nearly all actives have a fitted effect of over 60% in size; further: potency means the concentration at half of the fitted maximal effect; conditions: P. falciparum in erythrocytes, SYBR Green DNA, 72 h; series mostly up to 28.7 µM
# Procedure, shortened: (§1)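 SYBR Green fluorescence (ex 485 nm, em 535 nm) reports parasite DNA after 72 h compound exposure of infected red cells at 0.3% parasitemia, 2.5% hematocrit; signal normalized to 0.29 uM artemisinin and vehicle wells.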
# [4] = test system: CP192; assay: as above; conditions: P. falciparum in erythrocytes, SYBR Green DNA, 72 h; series mostly up to 28.7 µM
# Procedure, shortened: as §1
# [5] = test system: CP194; assay: as above; conditions: P. falciparum in erythrocytes, SYBR Green DNA, 72 h; series mostly up to 28.7 µM
# Procedure, shortened: as §1
# [6] = test system: CP201; assay: as above; conditions: P. falciparum in erythrocytes, SYBR Green DNA, 72 h; series mostly up to 28.7 µM
# Procedure, shortened: as §1
# [7] = test system: CP217; assay: as above; conditions: P. falciparum in erythrocytes, SYBR Green DNA, 72 h; series mostly up to 28.7 µM
# Procedure, shortened: as §1
# [8] = test system: CP237; assay: as above; conditions: P. falciparum in erythrocytes, SYBR Green DNA, 72 h; series mostly up to 28.7 µM
# Procedure, shortened: as §1
# [9] = test system: CP250; assay: as above; conditions: P. falciparum in erythrocytes, SYBR Green DNA, 72 h; series mostly up to 28.7 µM
# Procedure, shortened: as §1
# [10] = test system: CP252; assay: as above; conditions: P. falciparum in erythrocytes, SYBR Green DNA, 72 h; series mostly up to 28.7 µM
# Procedure, shortened: as §1
# [11] = test system: CP256; assay: as above; conditions: P. falciparum in erythrocytes, SYBR Green DNA, 72 h; series mostly up to 28.7 µM
# Procedure, shortened: as §1
# [12] = test system: CP260; assay: as above; conditions: P. falciparum in erythrocytes, SYBR Green DNA, 72 h; series mostly up to 28.7 µM
# Procedure, shortened: as §1
# [13] = test system: CP266; assay: as above; conditions: P. falciparum in erythrocytes, SYBR Green DNA, 72 h; series mostly up to 28.7 µM
# Procedure, shortened: as §1
# [14] = test system: CP269; assay: as above; conditions: P. falciparum in erythrocytes, SYBR Green DNA, 72 h; series mostly up to 28.7 µM
# Procedure, shortened: as §1
# [15] = test system: CP329; assay: as above; conditions: P. falciparum in erythrocytes, SYBR Green DNA, 72 h; series mostly up to 28.7 µM
# Procedure, shortened: as §1
# [16] = test system: ECU; assay: as above; conditions: P. falciparum in erythrocytes, SYBR Green DNA, 72 h; series mostly up to 28.7 µM
# Procedure, shortened: as §1
# [17] = test system: JCK; assay: as above; conditions: P. falciparum in erythrocytes, SYBR Green DNA, 72 h; series mostly up to 28.7 µM
# Procedure, shortened: as §1
# [18] = test system: N140; assay: as above; conditions: P. falciparum in erythrocytes, SYBR Green DNA, 72 h; series mostly up to 28.7 µM
# Procedure, shortened: as §1
# [19] = test system: SC27B; assay: as above; conditions: P. falciparum in erythrocytes, SYBR Green DNA, 72 h; series mostly up to 28.7 µM
# Procedure, shortened: as §1
# [20] = molecular target: Peroxisome proliferator-activated receptor gamma (Homo sapiens) (UniProt P37231); assay: qHTS assay for small molecule antagonists of peroxisome proliferator-activated receptor gamma signaling (AID 588537; active means well fitted inhibition curve with a large enough effect in the signal ratio, with a control signal flat, not every such curve was filed as active; the % refers to the signal ratio;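 further: reporter cells co-stimulated with 50 nM rosiglitazone agonist during compound treatment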)
# Peroxisome proliferator-activated receptor gamma (Homo sapiens), sequence (P37231 whole entry, looked up): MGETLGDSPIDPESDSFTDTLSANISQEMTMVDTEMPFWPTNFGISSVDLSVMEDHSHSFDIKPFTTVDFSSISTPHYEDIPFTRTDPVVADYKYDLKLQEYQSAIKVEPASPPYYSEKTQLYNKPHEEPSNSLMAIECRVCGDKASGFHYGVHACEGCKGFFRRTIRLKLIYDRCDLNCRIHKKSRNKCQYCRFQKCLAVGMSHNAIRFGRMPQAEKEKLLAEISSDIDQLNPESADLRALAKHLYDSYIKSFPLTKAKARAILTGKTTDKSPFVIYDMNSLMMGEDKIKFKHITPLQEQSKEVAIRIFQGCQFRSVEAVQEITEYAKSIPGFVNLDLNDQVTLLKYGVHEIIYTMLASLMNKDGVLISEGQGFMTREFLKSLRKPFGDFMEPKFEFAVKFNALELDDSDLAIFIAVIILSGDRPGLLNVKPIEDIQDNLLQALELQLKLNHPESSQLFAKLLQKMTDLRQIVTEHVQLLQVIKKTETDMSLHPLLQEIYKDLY
# Procedure, shortened: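 Read-out: CCF4 fluorescence (ex 405, em 460/530 nm) after 2 h at RT. Cells were HEK293 carrying a UAS-bla reporter and treated 16 h at 37 C with compound plus rosiglitazone (50 nM final). Normalized to rosiglitazone and DMSO.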
smiles,measurement,setting,value
CC(C)CN(C[C@@H](O)[C@H](Cc1ccccc1)NC(=O)O[C@H]1CCOC1)S(=O)(=O)c1ccc(N)cc1,Potency,[1],inactive
same,Potency,[2],inactive
same,Potency,[3],inactive
same,Potency,[4],inactive
same,Potency,[5],inactive
same,Potency,[6],inactive
same,Potency,[7],inactive
same,Potency,[8],inactive
same,Potency,[9],inactive
same,Potency,[10],inactive
same,Potency,[11],inactive
same,Potency,[12],inactive
same,Potency,[13],inactive
same,Potency,[14],inactive
same,Potency,[15],inactive
same,Potency,[16],inactive
same,Potency,[17],inactive
same,Potency,[18],inactive
same,Potency,[19],inactive
CC(C)CN(C[C@@H](OP(=O)(O)O)[C@H](Cc1ccccc1)NC(=O)O[C@@H]1CCOC1)S(=O)(=O)c1ccc(N)cc1,Potency,[1],inactive
same,Potency,[2],inactive
same,Potency,[3],inactive
same,Potency,[4],inactive
same,Potency,[5],inactive
same,Potency,[6],inactive
same,Potency,[7],inactive
same,Potency,[8],inactive
same,Potency,[9],inactive
same,Potency,[10],inactive
same,Potency,[11],inactive
same,Potency,[12],inactive
same,Potency,[13],inactive
same,Potency,[14],inactive
same,Potency,[15],inactive
same,Potency,[16],inactive
same,Potency,[17],inactive
same,Potency,[18],inactive
same,Potency,[19],inactive
C[Si](C)(C)O[Si](C)(C)O[Si](C)(C)C,outcome,[20],inactive
CCCCCCCCOC(=O)c1cc(O)c(O)c(O)c1,outcome,[20],inactive
O=C(O)c1cc(O)c2c(c1)[C@H]([C@H]1c3cc(C(=O)O)cc(O)c3C(=O)c3c(O[C@@H]4OC(CO)C(O)C(O)C4O)cccc31)c1cccc(O[C@@H]3OC(CO)C(O)C(O)C3O)c1C2=O (some centres undefined),Potency,[1],16.1 µM (active)
same,Potency,[2],inactive
same,Potency,[3],inactive
same,Potency,[7],inactive
same,Potency,[8],inactive
same,Potency,[9],inactive
same,Potency,[10],inactive
same,Potency,[11],inactive
same,Potency,[12],inactive
same,Potency,[16],inactive
same,Potency,[17],inactive
same,Potency,[18],inactive
same,Potency,[19],inactive
O=C(O)CCCCCCCCC(=O)O,outcome,[20],inactive
O=C(Nc1ccccc1)c1ccccc1O,outcome,[20],inactive
CCC(C)n1ncn(-c2ccc(N3CCN(c4ccc(OCC5COC(Cn6cncn6)(c6ccc(Cl)cc6Cl)O5)cc4)CC3)cc2)c1=O (centres undefined),Potency,[1],inactive
same,Potency,[2],3.22 µM (active)
same,Potency,[3],inactive
same,Potency,[4],inactive
same,Potency,[5],inactive
same,Potency,[6],inactive
same,Potency,[7],inactive
same,Potency,[8],5.01 µM (active)
same,Potency,[9],inactive
same,Potency,[10],inactive
same,Potency,[11],inactive
same,Potency,[12],6.31 µM (active)
same,Potency,[13],inactive
same,Potency,[14],inactive
same,Potency,[15],inactive
same,Potency,[16],inactive
same,Potency,[17],inactive
same,Potency,[18],inactive
same,Potency,[19],inactive
